# Source: PubChem BioAssay
# Calls of active or inactive are those of the source.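 The calls were made as follows, unless noted: active = compound raises insulin release from rat beta cells at 5 mM glucose, no numeric limit stated; inactive = the rest.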
# Key:
# [1] = Wnt pathway potentiators raising nuclear beta-catenin – imaging, WNT3A-conditioned medium, mouse C2C12, NPC library, primary screen (AID 1117326; in the data active = nuclear beta-catenin stimulation mostly above about 4.2%, no sharp cut-off; inactive = mostly below about 10%; also: reference of the scale not given here); settings: stronger effect = higher value
# [2] = stimulators of insulin release from INS-1E, primary screen, cell-based, 5 mM glucose, NPC library (AID 1117329); settings: rat INS-1E insulin secretion, at 10 µM, stronger effect = higher value; also: reference of the scale not given here
# [3] = growth inhibition of GSK3B-pretreated HCT116 cells – cell-based, CellTiter-Glo, 0.2 to 20 µM (AID 1117336;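 active = compounds lowering colon cancer cell viability after pretreatment blocking the GSK3B kinase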); settings: HCT116 viability after GSK3B inhibitor, at 20 µM, stronger effect = higher value
# [4] = inhibition of endothelial tube formation, primary screen, imaging, VEGF stimulated, CD31 staining, tube area, NPC library (AID 1117340;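 active = compound that reduces growth-factor-driven endothelial tube area in a mixed cell culture, no cutoff stated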); settings: VEGF-stimulated ADSC/ECFC co-culture, at 10 µM, stronger effect = higher value
# [5] = GLP1 release stimulators, primary, NCI-H716, NPC library (AID 1117341;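 active = compound raises GLP1 secretion from the human gut endocrine cells, with no numeric limit stated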; also: reference of the scale not given here); settings: NCI-H716 cells, at 10 µM, stronger effect = higher value
# [6] = HCT116 colon cancer cell growth inhibition, primary screen, CellTiter-Glo luminescence, NPC library (AID 1117342;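 active = compounds that lower survival of HCT116 colon cancer cells in the luminescence readout, no numeric limit stated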); settings: at 20 µM (top of the series)
# [7] = reduced SW480 viability measured with CellTiter-Glo, NPC library, primary (AID 1117343;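 active = compounds that lower viability of the colon cancer cells in the luminescence readout, with no numeric limit stated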); settings: CellTiter-Glo luminescence; at 20 µM (top of the series)
# [8] = NPC library primary testing for decreased DLD-1 cell viability via CellTiter-Glo (AID 1117346;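 active = compounds that lower survival of DLD-1 colon cancer cells in the luminescence readout, no cutoff given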); settings: DLD-1 viability, CellTiter-Glo luminescence; at 20 µM (top of the series)
SMILES,nuclear beta-catenin stimulation ([1]; at 10 µM),"nuclear beta-catenin stimulation ([1]; stimulation, at 2 µM) [%]",insulin secretion stimulation [2],viability decrease [3],tube area decrease [4],GLP1 secretion stimulation [5],inhibition of viability [6],viability decrease (inhibition) [7],viability decrease (inhibition) [8]
O=C(OCCN1CCOCC1)c1cccnc1Nc1cccc(C(F)(F)F)c1,1.2% (inactive),-0.8,-0.1% (inactive),42% (inactive),8.9% (inactive),3.6% (inactive),55.9% (active),62.3% (active),28.3% (inactive)
CO/N=C(\C(=O)O)c1csc(NC(=O)CCl)n1,0.7% (inactive),2.9,1.4% (inactive),16.2% (inactive),-12.1% (inactive),1.7% (inactive),-2% (inactive),-1.7% (inactive),-2.1% (inactive)
CCCC(=O)Nc1ccc(O)c(C(C)=O)c1,1.7% (inactive),0.4,3.1% (inactive),-4.4% (inactive),-7% (inactive),-3.4% (inactive),2.9% (inactive),-3.5% (inactive),2.6% (inactive)
CCN(CC)C(=O)[C@]1(c2ccccc2)C[C@H]1CN,-2.4% (inactive),-0.9,10.5% (inactive),-13.1% (inactive),-15.6% (inactive),3.7% (inactive),-3.6% (inactive),7% (inactive),3.4% (inactive)
CCCCCCCCCCOCC(O)CN (stereo unspecified),49.7% (active),-0.2,4.5% (inactive),91.1% (active),65% (active),-3.3% (inactive),84.7% (active),102% (active),98.4% (active)
Oc1ccc(C(O)CNCCCCCCNCC(O)c2ccc(O)c(O)c2)cc1O (stereo unspecified),-0.7% (inactive),-2.3,1.65% (inactive),76.1% (active),-0.1% (inactive),4.5% (inactive),43% (inactive),42.9% (inactive),40.4% (inactive)
CC1CCCCN1CCCOC(=O)c1ccc(OC2CCCCC2)cc1 (stereo unspecified),14.4% (inactive),4.4,12.4% (inactive),21.7% (inactive),-14.7% (inactive),5.9% (inactive),83.6% (active),111% (active),94.7% (active)
CCC(=O)Nc1ccc(O)cc1,9.3% (inactive),1.9,-2.2% (inactive),-1% (inactive),16% (inactive),4.4% (inactive),12.2% (inactive),27% (inactive),14.6% (inactive)
CCCCCCCCC=CCCCCCCCC(=O)NCCOC(=O)CC(C(=O)O)S(=O)(=O)O (stereo unspecified),0.3% (inactive),-0.7,0.8% (inactive),36.1% (active),22.7% (inactive),-1% (inactive),17.1% (inactive),63.4% (active),81.6% (active)
Cc1onc(-c2c(Cl)cccc2Cl)c1C(=O)Cl,-0.1% (inactive),0.5,1.5% (inactive),-3.8% (inactive),54.1% (active),5.9% (inactive),13.6% (inactive),17% (inactive),-2.5% (inactive)
NC(=O)CC[C@@H](N)C(=O)O,2.1% (inactive),3.8,-0.7% (inactive),-14.2% (inactive),15.2% (inactive),-0.1% (inactive),2.55% (inactive),11.4% (inactive),-7.9% (inactive)
OC1(c2ccc(Cl)cc2)CCNCC1,-0.1% (inactive),-1.2,6.1% (inactive),13.1% (inactive),7.8% (inactive),1.3% (inactive),23.2% (inactive),30.5% (inactive),8.8% (inactive)
O=Cc1ccc(O)c(O)c1O,1.4% (inactive),1.9,-1.7% (inactive),87.5% (active),3.3% (inactive),3.4% (inactive),44.2% (inactive),78.5% (active),36.5% (inactive)
NCCCC[C@H](N)C(=O)O,1.6% (inactive),2,-2.1% (inactive),1.2% (inactive),-14.1% (inactive),-3.9% (inactive),-2.6% (inactive),12.8% (inactive),-0.6% (inactive)
